Screening data deposited in PubChem by National Center for Advancing Translational Sciences (NCATS).
Sampled rows, rich in hits. Any-hit rate of the full collection: about 6%.
D1 antag: Antagonist of Human D 1 Dopamine Receptor: qHTS | D(1A) dopamine receptor (Homo sapiens), P21728 | HEK293 TREx D1 cells, calcium flux, dopamine EC80; stronger effect = lower value | activity change, negative = inhibition, % at 10 µM | 3.2% of 360,000 active | AID 504652, 2011; in the data active = activity change below about -30%
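Tetracycline-induced HEK293 T-REx cells with force-coupled D1 receptor were loaded with a no-wash calcium dye. Compound was added after a 10 s baseline and read kinetically for 180 s; EC80 dopamine was then added and calcium flux followed another 180 s.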
D1 potentiator: Potentiators of Human D1 Dopamine Receptor: qHTS | HEK293 TREx D1 cells, calcium flux, dopamine EC20 potentiation | D(1A) dopamine receptor (Homo sapiens), P21728 | potentiation, % at 10 µM | 0.036% of 360,000 active | AID 504651, 2011; in the data active = potentiation above about 30%
D1 ag: Allosteric Agonists of the Human D1 Dopamine Receptor: qHTS; 1% of 360,000 active; HEK293 T-REx D1 cells, calcium flux, agonist mode; AID 504660, 2011; activation, % at 2 µM; in the data active = activation above about 30%
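Inducible HEK293 T-REx D1 cells, force-coupled to calcium signalling, were plated at 4000 cells/well with tetracycline and held overnight at 30 C. After no-wash calcium dye loading, compound-evoked calcium rise over 180 s flagged agonists.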
DRD3 agonist: qHTS of D3 Dopamine Receptor Agonist: qHTS; D(3) dopamine receptor (Homo sapiens), P35462; D3R DiscoveRx beta-arrestin cells, luminescence, 90 min; max activation, %; 0.58% of 410,000 active; AID 652048, 2013; in the data active = max activation above about 30%
Target sequence (P35462 whole entry, looked up): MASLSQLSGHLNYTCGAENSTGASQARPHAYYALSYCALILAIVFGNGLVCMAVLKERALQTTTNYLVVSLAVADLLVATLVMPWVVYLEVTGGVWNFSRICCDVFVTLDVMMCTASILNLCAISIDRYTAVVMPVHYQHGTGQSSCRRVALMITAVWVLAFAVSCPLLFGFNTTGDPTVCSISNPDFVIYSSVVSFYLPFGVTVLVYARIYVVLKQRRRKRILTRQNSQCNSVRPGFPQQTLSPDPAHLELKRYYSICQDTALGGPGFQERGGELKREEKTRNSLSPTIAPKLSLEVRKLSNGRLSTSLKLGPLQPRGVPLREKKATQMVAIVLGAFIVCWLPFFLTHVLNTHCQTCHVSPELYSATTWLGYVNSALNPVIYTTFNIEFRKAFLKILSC
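Cells at 1500/well, incubated overnight, then treated with pinned compounds (dopamine as control) for 90 min at 37 degrees C. DiscoveRx reagent added for 30 - 60 minutes at room temperature; luminescence read.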
D3 antag: qHTS of D3 Dopamine Receptor Antagonist: qHTS; D(3) dopamine receptor (Homo sapiens), P35462; D3R cells, DiscoveRx beta-arrestin luminescence, antagonist mode; stronger effect = lower value; max response, negative = inhibition, %; 2.5% of 360,000 active; in the data active = max response below about -50%; inconclusive = no clear call, values can overlap the other calls
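Cells expressing the human receptor were seeded at 1500 cells/well, incubated overnight at 37 degrees C in 5% CO2, then exposed to library compounds with dopamine controls for 90 minutes at 37 degrees C before luminescent detection.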
Hits are given with their value; - = inactive; ? = inconclusive; . = no result shown.

SMILES	D1 antag	D1 potentiator	D1 ag	DRD3 agonist	D3 antag
O=C(Nc1cc(Br)c(O)c(Br)c1)c1cccc(NC(=O)c2ccco2)c1	-	-	-	-	-
OC1(c2ccc(Cl)cc2)CCN(Cc2cn[nH]c2-c2ccccc2)CC1	-	-	-	-	-98
COC(=O)[C@@]12C[C@@H](CC(=O)NCCCN3CCCC3=O)C(=O)N(Cc3ccc4c(c3)OCO4)C1=CCC(C)(C)C2	.	.	.	-	-
CC1CCn2c(nc3cc(C(=O)NCc4ccccc4)ccc32)C1 (stereo not drawn)	-	-	-	-	.
Fc1cccc(Cc2c(-c3ccco3)nc3ccc(Br)cn23)c1	.	.	.	-	-
Cc1cccc(NC(=O)N2CCC3(CC2)Oc2ccccc2C(=O)N3Cc2ccccc2F)c1C	-	-	-	-	.
O=C(NNC(=S)NCc1ccc(Cl)cc1)c1cccnc1	-35	-	-	-	-
CC1CCN(C(=O)c2ccc(NC3=C(Cl)C(=O)N(Cc4ccccc4)C3=O)cc2)CC1	-	-	-	-	-53
Cc1c2cnn(CC(=O)N3CCN(c4ccccc4)CC3)c(=O)c2c(C)n1Cc1ccccc1Cl	-	-	-	-	.
FC(F)(F)c1cccc(NC(=S)NNC(=S)Nc2ccc(Cl)cc2)c1	-	-	-	.	.
CC(C)CC(=O)OC(C)(C)[C@@H]1Cc2c(ccc3ccc(=O)oc23)O1	.	.	.	-	-
CC(CCc1ccc(O)cc1)NC1C2CC3CC(C2)CC1C3 (stereo not drawn)	-	-	-	-	-56
COc1ccccc1CNCC(O)(c1ccc(Cl)cc1)c1ccc(Cl)cc1	-	-	-	-	-83.1
CCN(CC)CCn1c(=N)n(CCOc2ccccc2Cl)c2ccccc21	-	-	52.7	-	.
O=C(COC(=O)c1ccc(O)cc1O)NC(=O)Cc1ccccc1	.	.	.	-	-
Cc1ccc(NC(=O)N2CCC(C(=O)c3ccc(F)cc3)CC2)cc1	-	-	-	-	-
C[C@H](CN1CCCC1)C(=O)c1ccc(C(F)(F)F)cc1	.	.	.	-	.
COCc1ccc(C(=O)N2CCCC(N(C)Cc3ccccc3)C2)s1 (stereo not drawn)	-	-	-	-	-
C=C(C)c1nc(Oc2ccccc2)nc(Oc2ccccc2)n1	.	.	.	-	?
COc1ccc(-c2cc(C(=O)NCCN3CCOCC3)c3ccccc3n2)c(OC)c1	-	-	-	-	-54.5
CCOC(=O)c1ccc(NC(=S)NNC(C)(C)C)cc1	-36	-	-	-	-58
CCn1c(Oc2ccccc2C)nc2c1c(=O)n(C)c(=O)n2C	-	-	-	-	-
CCc1cn(C2CC(O)C(CO)O2)c(=O)[nH]c1=O (stereo not drawn)	-34.7	-	-	-	-
Cc1cccc(OC(C)C(=O)N2CCC(c3nc4ccccc4o3)CC2)c1C (stereo not drawn)	-	-	-	-	.
CCOc1ccc(NC(=O)CSc2nc(-c3ccc(F)cc3)cc(C(F)(F)F)c2C#N)cc1	-	-	-	-	.
SMILES	D1 antag	D1 potentiator	D1 ag	DRD3 agonist	D3 antag
CCn1c2c(c3cc(Br)ccc31)CCC/C2=N\O	-	-	-	36	-
Cc1ccc(NC(=S)N2CCCCCC2)c(C)c1	-	-	-	-	-
Cc1ccc(OCC(=O)NCCNC(=O)c2cnccn2)cc1C	-	-	39.2	-	-
COc1ccc(CN2CCN(c3ccccn3)CC2)c(OC)c1	-	-	-	-	?
Cc1ccc2nc(-c3ccccn3)c(Nc3ccccc3C)n2c1	-	-	-	-	-59.2
O=C(CSc1nnnn1Cc1ccccc1)c1ccc(F)cc1	-	-	-	-	-
O=Nc1c(O)n(Cc2ccc(Cl)cc2Cl)c2ccccc12	-	-	-	-	-92
CN1CCc2c(sc3c2c(=O)n(-c2ccc(Cl)cc2)c2nncn32)C1	-60	-	-	-	-
COC(=O)c1c(SC)nc2ccccc2c1OCc1ccccc1Cl	-	-	-	-	.
Cc1nc(N2CCCC2)c2c(C(=O)N3CCN(c4cc(Cl)ccc4C)CC3)c(C)oc2n1	-	-	-	-	.
Cc1ccccc1OCc1nnc(SCc2cc(=O)c3cc(F)ccc3[nH]2)n1C	-	-	-	-	.
COc1cc(-c2nc3cccc(C)n3c2Nc2ccc3c(c2)OCCO3)ccc1O	-	-	-	-	.
COc1ccc(-c2cn3cccnc3n2)cc1NC(=O)c1cc(C)cc(C)c1	-87.4	-	-	-	.
COc1ccccc1C(=O)N1CCC(N2CCN(c3ccccc3)CC2)CC1	-	-	-	53.3	-
CCOc1ccc(NC(=O)C(C)Sc2nnnn2C)cc1 (stereo not drawn)	-32	-	-	-	-
COCc1cc(C)nc(SCC(=O)Nc2ccc3c(c2)OCO3)c1C#N	-	-	-	-	-
O=[S+]([O-])(c1ccc2c(c1)OCCO2)N1CCN([S+](=O)([O-])c2c(F)cc(O)cc2F)CC1	-	-	-	.	.
CC(C)OC(=O)N(C)C[C@H]1OCc2cnnn2CCCC(=O)N([C@H](C)CO)C[C@H]1C	.	.	.	-	-
Cc1ccccc1CN1c2ccccc2-c2nc(SCC(=O)c3ccccc3)ncc2S1(=O)=O	-37.9	-	-	-	.
O=C(CN1CCOCC1)N1c2ccccc2Sc2ccccc21	-	-	-	-	-
CCOC(=O)c1c(NC(=O)c2cccs2)sc(CC)c1-c1cccs1	-	-	-	62	-
O=C(Nc1ccc(Cl)cc1)N1CCN(C(=O)C2CCCO2)CC1 (stereo not drawn)	-	-	-	-	-
CCCNC(=O)C1CN(S(=O)(=O)c2ccc(C)cc2)c2ccccc2O1 (stereo not drawn)	-	-	-	-	-
CCOC(=O)C1=C(C)NC(=O)CC1c1cc2c(cc1Br)OCO2 (stereo not drawn)	-	-	-	-	-51
COC(=O)C1=NN(C(=O)c2cccc(Br)c2)C(O)(c2ccc(Cl)cc2)C1 (stereo not drawn)	-	-	106	-	-
SMILES	D1 antag	D1 potentiator	D1 ag	DRD3 agonist	D3 antag
CCN(CC)CCCNC(=O)c1cc(-c2ccc(O)cc2)on1	-44	-	-	-	-
COc1cc(-c2nnc(-c3ccco3)o2)ccc1OCc1ccccc1	-	-	-	30	-
S=C(NCCCN1CCOCC1)N(Cc1ccccc1)Cc1ccccc1	-	-	-	-	-93
COC(=O)c1c(-c2ccc(OC)cc2)sc2ccc(OC)cc12	.	.	.	58	-
Cc1cc(NC(=O)CCSc2nc(-c3ccco3)cc(C(F)(F)F)n2)no1	-	-	55	-	-
O=C(O)c1csc(-n2nc(-c3ccccc3)cc2C(F)(F)F)n1	-	-	-	-	-
CC(O)CN(C)CC/C=C1/c2ccccc2CSc2ccccc21 (stereo not drawn)	-71.5	-	30.3	-	-
CC(C)(C)CC(C)(C)c1ccc(OCCOCC[N+](C)(C)Cc2ccccc2)cc1	.	.	110	.	.
COc1ccccc1N1CCN(CCCN2C(=O)C3CCCN3C2=O)CC1 (stereo not drawn)	.	.	.	-	-83
CCOc1ccccc1NC(=O)c1nnn(-c2ccc3c(c2)OCCO3)c1N	-	-	-	-	-
